PfM18AAP inh: PfM18AAP enzyme inhibition | inhibition, % at 7.35 µM | recombinant PfM18AAP, H-Glu-NHMec fluorogenic cleavage | AID 1822 | hit rate 1.2% among 290,000;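 active = inhibition above the campaign mean inhibition over all tested compounds plus 3 SD, cut at about 28% in these data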;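 note: 0% = plate median of test compound wells and 100% = 2 mM ZnCl2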
beta cell repl: MIN6 beta-cell proliferation induction. proliferation, % at 10 µM. MIN6 cells proliferation, ATPlite luminescence, 48 h; cells starved in 0.2% serum; 100% = growth in 10% serum. hit rate 0.29% among 330,000. AID 2380;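 active = compounds whose signal lies at least 3.5 SD above the mean of all wells on their plate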;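 note: 0% = DMSO-treated cells in low-serum medium and 100% = 10% serum control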
GASC-1 inh: inhibitors of human GASC-1 (JMJD2C) demethylase | Q9H3R0 | GST-JMJD2C(1-420) H3K9me3 demethylation, DELFIA europium | inhibition, % at 2.35 µM | hit rate 0.069% among 330,000 | AID 2099;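 active = more than half of a compound's replicate wells show inhibition beyond 50%, single wells judged on their own value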;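 note: signal counts dimethyl H3K9 product captured on neutravidin plate; 0% = median of DMSO wells and 100% = 0.3 times that DMSO median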
SMARCA2 activ: SMARCA2 function activation, primary screen; MG213 cells, MMTV-luciferase reporter, dexamethasone, overnight; activation, % at 9.1 µM; hit rate 1% among 370,000; in the data active = activation above about 7.8%;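 note: 0% = vehicle wells and 100% = reference activator wells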
Granule exo inh: lytic granule exocytosis inhibition; TALL-104 LAMP-1 surface exposure, flow cytometry; cells stimulated with thapsigargin and PMA; inhibition, % at 10 µM; hit rate 0.66% among 360,000;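 active = inhibition above about 55%, limit read from the data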
ALR inh: blocks human ALR sulfhydryl oxidase activity | P55789 | purified ALR, DTT oxidation, H2O2 HRP-luminol luminescence | inhibition, % (no concentration beside the values) | hit rate 3.8% among 290,000 | AID 485317;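 active = mean replicate inhibition above about 79%, with every replicate also reaching it, limit read from the data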
Target sequence (P55789 whole entry, looked up): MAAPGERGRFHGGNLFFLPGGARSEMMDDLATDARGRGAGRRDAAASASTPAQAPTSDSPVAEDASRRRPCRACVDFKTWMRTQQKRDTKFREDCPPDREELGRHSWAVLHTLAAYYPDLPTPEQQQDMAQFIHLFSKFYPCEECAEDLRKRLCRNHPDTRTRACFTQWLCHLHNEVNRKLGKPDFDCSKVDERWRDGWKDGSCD
An asterisk follows results filed as active; ? = inconclusive; / = no result given. A selection: hits, their analogues and other compounds. The true share with any hit is near 5.4%.

SMILES	PfM18AAP inh	beta cell repl	GASC-1 inh	SMARCA2 activ	Granule exo inh	ALR inh
CC(=O)Nc1ccc(S(=O)(=O)Nc2cccc3[nH]ncc23)cc1	8	1	-13	-2	5	-10
COCCN1Cc2cccc(C(=O)NCc3ccc4c(c3)OCO4)c2C1=O	29*	4	1	-4	0	-6
O=C(O)/C=C/c1cn(Cc2ccccc2)nc1-c1ccc(Cl)cc1	0	-2	6	-2	6	95*
O=C(CSCc1ccc(Br)cc1)N=Nc1c(O)[nH]c2ccccc12	-8	8.7*	6	0	5	-3
Cc1[nH]c2ccccc2c1CC(=O)Nc1ccc(N(C)c2cccnc2)c(-c2cccc(Cl)c2)c1	/	/	/	1	/	/
O=C1C(Cl)=C(NCCN2CCCCC2)C(=O)c2ccccc21	3	-6	34	/	56*	-71
O=C(O)c1ccc(/C=N/n2c(C3CCCCC3)n[nH]c2=S)cc1	30*	4	-5	2	-4	98*
COc1ccc(S(=O)(=O)Cc2ccc(C(=O)NCCCN(C)c3ccccc3)o2)cc1	-3	-1	-4	-2	1	99*
COc1ccc(NC(=O)CC2C(=O)N(c3ccc(Cl)cc3)C(=S)N2CCc2ccccn2)cc1 (configuration not stated)	-2	-4	-9	-1	?	98*
O=C(N[C@H](C(=O)N1CCC[C@H]1C(=O)NCCc1ccccc1Cl)c1ccccc1)c1ccc(Cl)c(Cl)c1	/	/	/	-4	/	/
FC(F)(F)c1ccccc1Cc1c(-c2cccc(Cl)c2)nc2ccc(Cl)cn12	/	/	/	6	-7	/
O=C1CCc2cc(S(=O)(=O)N3CCN(Cc4cccc5c4OCO5)CC3)ccc2N1	/	/	/	-8	/	/
COc1ccc(OC)c(/C=N\NC(=O)c2ccc(-c3ccccc3)cc2)c1	3	1	3	-1	-8	-7
CCOC(=O)c1ccc(NC(=S)Nc2ccc3[nH]c(=O)[nH]c3c2)cc1	-8	1	7	-3	-2	80*
CC(=O)c1cccc(NC(=O)CSc2nc(=O)n(Cc3ccccn3)c3c2CCC3)c1	/	-2	9	-2	0	99*
O=C(CSc1nnc(COc2ccccc2)n1Cc1ccco1)Nc1ccc2c(c1)OCO2	/	/	/	-6	/	/
CCS(=O)(=O)c1nn2c(N)c(/C=C3/C=CC(=O)C(OC)=C3)c(=O)nc2s1	21	0	-5	-1	-1	100*
CC/C(=N\O)c1ccc(O)c(OC)c1	6	-1	-2	1	2	99*
CCN(CC)CCn1c(SCC(=O)Nc2cccc(OC)c2)nc2c(sc3ccccc32)c1=O	7	-6	-9	2	69*	/
COc1cc(CN2CCSCC2)c([N+](=O)[O-])cc1OC	26	1	-8	-1	2	/
N#Cc1c(-c2ccc(Cl)cc2)cc(-c2ccccc2)nc1SCC(=O)O	-2	-5	2	-1	5	42
Cc1ccc(C2Cc3cc(O)c(O)cc3CN2)cc1 (configuration not stated)	/	-4	24	3	3	99*
CSC1=NSC2=NC(=O)/C(=C/c3coc4ccccc4c3=O)C(=N)N12	5	/	0	2	13	98*
COc1ccc(OC)c(Nc2nc(-c3c(C)nc4ncccn34)cs2)c1	9	0	-2	-4	52	45
Oc1ccc(Br)cc1-c1cc(-c2ccccc2)n[nH]1	2	-4	-15	1	0	-4
SMILES	PfM18AAP inh	beta cell repl	GASC-1 inh	SMARCA2 activ	Granule exo inh	ALR inh
Cc1ccccc1CN1[C@@H](C)[C@H](c2ccccc2)Oc2cccc(NCC(C)C)c2S1(=O)=O	/	/	/	-3	/	/
CN1CCCC1CCSc1ncccc1-c1nc2ccccc2[nH]1 (configuration not stated)	/	/	/	-2	/	/
Cc1cccn2c(=O)c3cc(C(=O)NCc4ccco4)c(=N)n(CCc4ccccc4)c3nc12	14	-5	/	5	-1	/
Brc1ccc(-c2nn3c(-c4ccccc4)nnc3s2)cc1	/	/	/	4	/	/
CC(=O)Nc1ccccc1-c1nnc(SCc2ccccc2Cl)[nH]c1=O	6	1	3	0	13	99*
Cn1c(=O)c2cc(S(=O)(=O)NCCC(=O)NCCc3ccc(Cl)cc3)ccc2n(C)c1=O	7	0	1	-1	-4	98*
CC1(CCc2ccccc2)NC(=S)N(c2ccc(Cl)cc2)N1 (configuration not stated)	3	0	-9	-2	0	94*
COc1cccc(CN2CC(C(=O)N3CCCCCCC3)CCC2=O)c1 (configuration not stated)	0	-2	20	0	1	-4
Cc1cc(Nc2cccc(Br)c2)cc(=O)n1-c1cccc(Br)c1	/	/	/	-3	/	/
CCCC[C@H]1C2CC(OC(=O)Nc3cccc(C(F)(F)F)c3)C(C2)[C@H]2CCCCN21 (some centres not stated)	/	/	/	-4	/	/
Cc1occc1C(=O)NCc1ccccn1	14	-1	-17	-1	-2	82*
COCCNC(=S)N/N=C(\C)CCc1ccc2c(c1)OCO2	10	-1	-1	-3	2	4
Cc1ccc(-n2c(SCC(=O)Nc3ccc(Cl)cc3)nc(O)cc2=O)cc1	6	-3	-8	-3	0	94*
OC1(C#Cc2c(-c3ccsc3)sc3ccccc23)CCCCC1	/	/	/	-2	/	/
CCOc1ccc(N2CSC3=C(C#N)C(c4ccco4)CC(=O)N3C2)cc1 (configuration not stated)	33*	-3	-15	-2	0	9
CC1(Oc2ccc3ccccc3c2)CCN(Cc2cccn2-c2nccs2)C1 (configuration not stated)	/	/	/	-1	-2	/
C[C@@H]1CN([C@H](C)CO)C(=O)CCCn2nncc2CO[C@H]1CN(C)C(=O)Nc1ccc2c(c1)OCCO2	/	/	/	4	/	/
CC(=O)NC(=S)Nc1ccc(NC(=S)NC(=O)c2cccs2)cc1	1	-2	-2	-1	8	-4
COC(=O)CCN(Cc1cccc(OC)c1OC)S(=O)(=O)c1ccccc1Br	/	/	/	1	/	/
O=C(Nc1c(F)cc(F)cc1Br)c1cc(-c2ccc(O)cc2)on1	10	-3	1	-1	-6	99*
CCCc1cc(NC(=O)CCl)n(-c2ccccc2)n1	9	-6	9	2	-3	97*
Cc1nccn1CC(=O)c1ccc(O)c(O)c1	/	-1	22	0	14	87*
CCN(CC)CCOC(=O)c1ccc(NC(=O)c2cn(-c3ccccc3)nc2-c2cccs2)cc1	-1	-5	/	3	90*	/
Cc1ccc(Nc2ccccc2)cc1	-9	0	-2	-4	1	7
CNc1nc(NCc2ccc(N(C)C)cc2)c2sccc2n1	/	/	/	/	-5	/

Source: PubChem BioAssay
